# Bioassay records deposited in PubChem BioAssay by National Center for Advancing Translational Sciences (NCATS).
# D2 PAM-1: potentiates the human D2 dopamine receptor allosterically | P14416 | DiscoveRx D2 beta-arrestin cells, luminescence, 90 min; 100% = 57 uM dopamine signal | potentiation, % (no concentration beside the values) | 360,000 compounds, 0.23% hits | AID 624464; in the data active = potentiation above about 50%; inconclusive = mostly about 30% to 49%
# Target sequence (P14416 whole entry, looked up): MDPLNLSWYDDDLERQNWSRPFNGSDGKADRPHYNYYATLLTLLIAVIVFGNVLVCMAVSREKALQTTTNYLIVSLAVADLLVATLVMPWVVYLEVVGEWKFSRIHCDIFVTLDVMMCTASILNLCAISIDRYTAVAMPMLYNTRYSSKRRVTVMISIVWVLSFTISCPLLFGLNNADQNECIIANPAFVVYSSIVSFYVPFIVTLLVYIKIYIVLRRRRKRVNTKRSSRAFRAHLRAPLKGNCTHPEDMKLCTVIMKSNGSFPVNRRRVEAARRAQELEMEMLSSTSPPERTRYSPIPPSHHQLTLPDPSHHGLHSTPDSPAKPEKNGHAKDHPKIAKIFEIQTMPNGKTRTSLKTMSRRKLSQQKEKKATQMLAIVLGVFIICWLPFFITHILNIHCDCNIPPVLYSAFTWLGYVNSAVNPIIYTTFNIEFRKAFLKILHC
#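 PathHunter beta-arrestin assay in DiscoveRx D2 cells. Compounds were added with an EC20 of dopamine (50 nM final) for 90 min at 37 deg C. Luminescence was read 1 h after detection reagent, with 57 uM dopamine as the EC100 control.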
# D2 ag-1: agonists of human D2 dopamine receptor (beta-arrestin); P14416; DiscoveRx PathHunter D2 beta-arrestin, luminescence, 90 min; 100% = 57 uM dopamine signal; activation, % (concentration not given with the values); 360,000 compounds, 0.084% hits; AID 624465; in the data active = activation above about 40%; inconclusive = between about 15% and that limit
#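 DiscoveRx PathHunter D2 beta-arrestin cells (2,100/well) attached overnight, then compound-stimulated 90 min at 37 C in HBSS/10 mM HEPES/0.1% Tween-20 buffer; beta-galactosidase complementation read by luminescence after 1 h at ambient temperature. Dopamine 57 uM final (EC100) as control.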
# D2 PAM-2: positively modulates the human D2 dopamine receptor allosterically. P14416. HEK293 T-REx D2, calcium flux, EC20 dopamine potentiation. potentiation, % at 10 µM. 340,000 compounds, 0.34% hits;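 active = potentiation over 3 SD above the plate norm, cut at about 30% in these data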; also: 0% is about no effect
#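 Tetracycline-induced HEK293 T-REx cells force-coupled to calcium signalling expressed D2; compounds were pin-added after a 10 s baseline, read kinetically 180 s, then an EC20 dopamine challenge followed with a further 180 s calcium read.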
# D2 ag-2: activates the human D2 dopamine receptor; P14416; HEK293 T-REx D2 cells, calcium flux agonist mode; activation, % at 2 µM; 340,000 compounds, 0.53% hits; AID 485358;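 active = activation over 3 SD above normal in the single-dose calcium agonist read, cut at about 30% in these data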; also: 0% is about no effect
#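 HEK293 Trex D2 cells, tetracycline-induced, o/n 30 C 5% CO2; no-wash Ca dye, RT 30–90 min; 10-cycle baseline, 23 nl cpd added, kinetic Ca read 180 s; agonist hits = positive Ca response.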
# D2 antagonist: antagonizes the human D2 dopamine receptor | HEK293 TREx D2 cells, calcium flux, dopamine EC80 | inhibition, % at 10 µM | 340,000 compounds, 2% hits | AID 485344; in the data active = inhibition above about 30%; inactive = below that, where a call was filed; also: 0% is about no effect
#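 HEK293 T-REx D2 cells, tet-induced, calcium dye no-wash. Cpd pintool add, 180 s kinetic, then EC80 DA, 180 s kinetic. Ca flux read.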
# An asterisk follows results filed as active; ? = inconclusive; nt = no result shown. Sampled rows, rich in hits. Any-hit rate of the full collection: about 2.4%.
SMILES,D2 PAM-1,D2 ag-1,D2 PAM-2,D2 ag-2,D2 antagonist
O=C1C2C3C=CC(CC3)C2C(=O)N1c1ccc([N+](=O)[O-])cc1 (configuration not stated),-1,1,-2,1,-14
CCOC(=O)CNC(=O)CSc1nnc(-c2ccc(OC)cc2)n1CC,-10,-1,9,1,35*
S=C(NCCc1ccccc1)N1CCn2cccc2C1c1cccnc1 (configuration not stated),-19,-3,-17,0,37*
Cc1occc1C(=O)NNC(=O)c1nn(C)c(=O)c2ccccc12,0,-2,31*,0,-13
O=C(CSc1nccn1Cc1ccc(F)cc1)Nc1ccc(F)cc1F,-15,-3,-9,-3,1
CCc1cc2ccc(C)cc2nc1SCC(=O)c1ccc(NC(C)=O)cc1,3,2,-2,1,9
O=C(NC1CCCCC1)c1ccc(-n2cncn2)c([N+](=O)[O-])c1,-1,0,nt,nt,nt
CC(C)c1ccc(NC(=S)NC2CCN(Cc3ccccc3)CC2)cc1,-41,-2,-20,1,52*
COc1cccc(C(=O)NNC(=O)CCN2CCN(c3ccccc3)CC2)c1,-12,11,nt,nt,nt
CC1CCc2sc(C(=O)NC3CCN(Cc4ccccc4)CC3)cc2C1 (configuration not stated),-6,-2,-30,1,83*
CCOc1ccc(C(=O)O/N=C(\N)c2ccc([N+](=O)[O-])cc2)cc1OCC,58*,?,2,0,14
CCCCNC1=CC(=O)C(=O)c2ccccc21,-8,51*,9,1,3
COc1ccc(C2Nc3ccccc3C(=O)N2c2ccccc2)cc1CN1CCOCC1 (configuration not stated),-13,4,-1,0,30*
COc1ccccc1Nc1nc(-c2sc(N)nc2C)cs1,-17,1,8,0,38*
CC1=C(C(=O)Nc2ccccc2F)C(c2ccsc2)C2=C(CC(c3ccccc3)CC2=O)N1 (configuration not stated),-25,15,23,0,-10
COc1ccc(NC(=O)C2CCCCC2)cc1S(=O)(=O)N1CCOCC1,-4,-1,nt,nt,nt
COc1cccc(C(=O)NCC2CCCN2S(=O)(=O)c2cccs2)c1 (configuration not stated),-15,0,12,0,-25
O=C(Nc1ccccc1)C1=C[C@H](c2csc3ccccc23)C[C@H](OCc2ccc(CO)cc2)O1,-5,0,1,0,1
Cc1ccc(NC(=O)c2cc3c([nH]c2=O)CC(C)(C)CC3=O)c(C)c1,nt,nt,5,0,nt
Cc1cc(=O)oc2ccc(OCC(=O)NCc3ccco3)cc12,-12,-3,-3,0,-11
COC(=O)c1ccccc1NC(=O)CN1CCc2ccccc2C1,-10,5,0,1,-2
CCCn1c(Nc2ccccc2C)nc2ccccc21,-33,0,-13,0,42*
OC(COc1ccc(F)cc1)CN1CCN(c2ccccc2F)CC1 (configuration not stated),-21,-7,1,-1,87*
Cc1cc(NC(=O)c2ccc3c(c2)OCO3)ccc1NC(=O)c1ccco1,1,-3,-9,-1,-11
O=C(Nc1cccc(Cl)c1)Nc1c[nH]c(=O)[nH]c1=O,-4,4,-10,0,34*
SMILES,D2 PAM-1,D2 ag-1,D2 PAM-2,D2 ag-2,D2 antagonist
COc1ccc(OCc2cc(C(=O)N(C)CCC3CCOCC3)no2)c(Cl)c1,-5,-6,-17,-1,65*
C=CCN(Cc1cccs1)C(=O)CN1CCN(S(=O)(=O)c2ccc3c(c2)OCCCO3)CC1,-2,4,9,-3,7
CCN1CCN(C2CCCCC2NS(=O)(=O)c2ccccc2)CC1 (configuration not stated),-25,-10,-8,0,11
Cc1nn(-c2ccccc2)c(C)c1/C=N/NC(=O)CSc1nnc(-c2ccccc2)n1-c1ccc(Cl)cc1,-3,-4,35*,-2,-9
CCCc1cc(=O)[nH]c(SCC(=O)NC(=O)NC2CCCC2)n1,-14,1,-14,1,32*
Cc1ccc(NC(=O)c2cccc(S(=O)(=O)N3CCc4ccccc4C3)c2)nc1,-3,-2,5,0,31*
Cc1cccn2c(=O)nc(SCC(=O)N3CCCCC3)nc12,3,2,-4,0,21
COCCNCC1C(Oc2ccc(Cl)cc2)C(=O)N1c1ccccc1C (configuration not stated),-23,1,-34,1,50*
CN(CC(=O)Nc1ccc(F)cc1)C(=O)COc1ncnc2ccccc12,2,-2,-6,0,3
Cc1c(Cl)cccc1NC(=O)CN1CCN(CCO)CC1,-6,1,13,0,31*
CCn1cc([N+](=O)[O-])c(C(=O)N2N=C3/C(=C/c4cccs4)CCCC3C2c2cccs2)n1 (configuration not stated),-4,-2,43*,-1,-6
COc1ccc(/C(N)=N/OC(=O)c2c(-c3ccccc3Cl)noc2C)cc1OC,56*,?,4,0,-16
Cc1nn(-c2ccccc2)c(C)c1NC(=O)COC(=O)[C@@H](NC(=O)c1ccccc1)C(C)C,6,-2,-5,-1,36*
CC(C)[C@H]1CN=C2N(C[C@H](C)NC(=O)CCC3CCCCC3)[C@H](Cc3ccc(O)cc3)CN21,-24,1,-23,0,77*
COc1ccc(CCN=CC2=C(O)CC(C)(C)CC2=O)cc1,9,-2,3,0,31*
CN(Cc1nc(-c2cccc(Cl)c2)no1)C1CCOCC1,-10,1,7,0,47*
CC1=CC(=O)c2ccccc2C1=O,22,3,5,-1,-23
Cc1cc(NC(=O)CSc2nnc(-c3ccccc3)c(-c3ccccc3)n2)no1,-2,1,-7,-1,80*
Cc1ccc(-c2cc(C(=O)O)c3ccccc3n2)s1,-13,-3,-8,0,34*
Cc1ccc(-n2nc3c([n+]2[O-])CCc2nonc2-3)cc1,-3,7,4,-2,53*
CCC1CCc2sc(C(=O)NC3CCN(Cc4ccccc4)CC3)cc2C1 (configuration not stated),-35,-2,-2,1,77*
Cc1ccc(CNC(=O)Cn2cnc3cc([N+](=O)[O-])ccc3c2=O)cc1,54*,1,-22,1,-1
CCCCn1c(N)c(N(CC(C)C)C(=O)C2CC(=O)N(c3ccc4c(c3)OCCO4)C2)c(=O)[nH]c1=O (configuration not stated),-6,-7,-4,0,39*
COC(=O)COc1ccc2oc(=O)cc(-c3cc4cccc(OC)c4o3)c2c1,4,0,1,0,46*
